From PubChem BioAssay
Mcl1 Bid PPI: disrupts binding of human Mcl-1 to Bid peptide; Q07820; inhibition, % at 21.7 µM; TR-FRET Mcl-1/Bid-Dy647 peptide binding, 1536-well; actives 0.97% (n = 220,000);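 active = compounds that cut the binding signal by more than half at the single screening dose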;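 note: His-tagged Mcl-1 with europium anti-His antibody binding Bid BH3 peptide; 0% = Mcl-1 plus peptide wells and 100% = peptide-only wells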
Target sequence (Q07820 whole entry, looked up): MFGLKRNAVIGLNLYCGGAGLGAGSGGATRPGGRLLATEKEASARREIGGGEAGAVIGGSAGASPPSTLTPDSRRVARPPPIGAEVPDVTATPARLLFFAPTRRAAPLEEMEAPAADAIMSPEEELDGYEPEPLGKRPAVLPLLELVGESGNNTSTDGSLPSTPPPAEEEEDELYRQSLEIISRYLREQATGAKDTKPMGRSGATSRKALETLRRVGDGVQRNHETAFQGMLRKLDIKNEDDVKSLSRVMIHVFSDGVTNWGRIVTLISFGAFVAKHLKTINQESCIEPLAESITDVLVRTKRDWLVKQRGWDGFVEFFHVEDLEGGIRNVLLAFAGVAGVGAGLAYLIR
TNF death inh: TNF-alpha cell death inhibition in Jurkat FADD-/- cells; AID 463075; Jurkat FADD-/- TNF necroptosis rescue, ATP luminescence, 24 h; 0 = TNF only, 100 = no-TNF cells; actives 0.068% (n = 220,000); activation (protection from cell death), % at 10 µM;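 active = activation, meaning protection from cell death, of at least 50% relative to plate controls; inactive = activation below 50%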;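 note: necroptosis triggered by 40 ng/mL TNF-alpha added together with compound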
Bim-Mcl-1: disrupts Bim peptide binding to human Mcl-1; Bead-based flow cytometry, Bim peptide-Mcl-1 binding; inhibition, % at 10 µM; actives 0.1% (n = 190,000); AID 1009; in the data active = inhibition above about 40%;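 note: 0% = no compound tracer wells and 100% = peptide blocker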
MCL1 BIM primary: MCL1-BIM-BH3 interaction inhibition (human) | GST-MCL1 / FITC-Bim-BH3 fluorescence polarization | inhibition, % at 10.9 µM | actives 0.68% (n = 320,000) | AID 2057;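 active = inhibition above the mean inhibition of all tested compounds plus 3 SD, set per campaign, cut at about 40% in these data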;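 note: 0% = DMSO wells and 100% = unlabeled Bim-BH3 peptide control; higher means more loss of mP so more displacement of Bim peptide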
Mcl1 Noxa PPI: disrupts binding of human Mcl-1 to Noxa peptide | AID 1022 | actives 1.5% (n = 220,000) | TR-FRET Mcl-1/Noxa peptide binding, 2 h | inhibition, % at 21.7 µM | Q07820;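 active = compounds that cut the protein-peptide binding signal by more than 50% relative to plate controls in a single-dose test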;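 note: His-tagged Mcl-1 with rhodamine Noxa BH3 peptide and terbium anti-His antibody; 0% = Mcl-1 plus Noxa peptide wells and 100% = peptide-only wells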
zVAD death inh: L929 zVAD cell death inhibition. L929 zVAD necroptosis rescue, ATP luminescence, 24 h; with zVAD 60 µM. viability rescue, % at 10 µM. actives 0.38% (n = 220,000);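 active = activation, scaled between plate controls, above about 75%, limit read from the data; inactive = activation under that limit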;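 note: 0% = zVAD with DMSO and 100% = DMSO alone without zVAD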
Active calls of the source: *. Most compounds without a hit are left out; they make up all but 2.4% or so of the library.

Results for O=C(OCc1ccccc1)/C(=C/c1cccc(Br)c1)NC(=O)c1ccco1 ?
MCL1 BIM primary: 7

What do the screens show for `CN(Cc1ccccc1)S(=O)(=O)c1ccc(N2CCCC2=O)cc1`?
MCL1 BIM primary: -1

How did CCn1c(CSc2nc3ccccc3s2)nnc1SCC(=O)c1ccc(O)c(O)c1 do in these assays?
Mcl1 Bid PPI: -99; TNF death inh: -10; Bim-Mcl-1: -1; MCL1 BIM primary: 21; Mcl1 Noxa PPI: 62*; zVAD death inh: 1

How did COC(=O)c1ccc(N2C(=O)CC(Sc3n[nH]c(C)n3)C2=O)cc1 (stereo not drawn) do in these assays?
Mcl1 Bid PPI: -17; TNF death inh: -2; Bim-Mcl-1: 0; MCL1 BIM primary: -1; Mcl1 Noxa PPI: 53*; zVAD death inh: 0

What do the screens show for `C(=N\Nc1ccc2ccccc2n1)/c1ccc2c(c1)OCCO2`?
Mcl1 Bid PPI: -6; TNF death inh: 1; Bim-Mcl-1: 0; MCL1 BIM primary: 9; Mcl1 Noxa PPI: 16; zVAD death inh: 1

How did Brc1ccccc1OCCCCn1cnc2ccccc21 do in these assays?
Mcl1 Bid PPI: -4; TNF death inh: -5; Bim-Mcl-1: -3; MCL1 BIM primary: 2; Mcl1 Noxa PPI: 8; zVAD death inh: 0

How did CCCc1cc2c(=O)c(-c3nc4ccccc4s3)c(COCC(=O)O)oc2cc1O do in these assays?
Mcl1 Bid PPI: 2; TNF death inh: 2; Bim-Mcl-1: 1; Mcl1 Noxa PPI: 73*; zVAD death inh: 12

Results for CCC(C)[C@H](NC(=O)Nc1ccccc1F)C(=O)O (stereo partly drawn) ?
Mcl1 Bid PPI: 85*; TNF death inh: 1; MCL1 BIM primary: 8; Mcl1 Noxa PPI: 11; zVAD death inh: 0

How did Nc1nnc(CC(=O)N/N=C/c2ccc(-c3ccc(Cl)cc3Cl)o2)s1 do in these assays?
Mcl1 Bid PPI: 49; TNF death inh: -1; MCL1 BIM primary: 12; Mcl1 Noxa PPI: 51*; zVAD death inh: 1

How did O=C(CSc1cn(Cc2cccc(F)c2)c2ccccc12)NCc1ccc(F)cc1 do in these assays?
Mcl1 Bid PPI: 62*; TNF death inh: 1; Bim-Mcl-1: -3; MCL1 BIM primary: -2; Mcl1 Noxa PPI: 4; zVAD death inh: 4

Results for CN(C)CC(O)CN(c1ccccc1)c1ccccc1 (stereo not drawn) ?
Mcl1 Bid PPI: 98*; TNF death inh: 2; MCL1 BIM primary: 8; Mcl1 Noxa PPI: 8; zVAD death inh: 0

What do the screens show for `Cn1nnnc1SCC1=C(C(=O)O)N2C(=O)[C@@H](NC(=O)[C@H](O)c3ccccc3)[C@H]2SC1`?
Mcl1 Bid PPI: -57; TNF death inh: 0; Bim-Mcl-1: -4; MCL1 BIM primary: 11; Mcl1 Noxa PPI: 51*; zVAD death inh: 2

How did CN(CC(=O)Nc1ccccc1Cl)C(=O)Cn1nnc(-c2ccc(F)cc2)n1 do in these assays?
MCL1 BIM primary: -13

Results for CCOC(=O)c1ccc(NC(=O)Oc2ccccc2)cc1 ?
Mcl1 Bid PPI: 100*; TNF death inh: 2; Bim-Mcl-1: 2; MCL1 BIM primary: 2; Mcl1 Noxa PPI: 15; zVAD death inh: 1

How did O=c1/c(=C/c2ccccn2)sc2nc3ccccc3n12 do in these assays?
Mcl1 Bid PPI: 47; TNF death inh: 2; Bim-Mcl-1: 0; MCL1 BIM primary: 27; Mcl1 Noxa PPI: 44; zVAD death inh: 9

Results for N=c1sccn1CC(=O)Nc1ccc(Cl)cc1[N+](=O)[O-] ?
Mcl1 Bid PPI: -18; TNF death inh: 9; MCL1 BIM primary: -11; Mcl1 Noxa PPI: -3; zVAD death inh: 1

Results for CCN(CCCNC(=O)CN1C(=O)COc2ccc(S(=O)(=O)N3CCC(C)CC3)cc21)Cc1ccccc1 ?
MCL1 BIM primary: 0

What do the screens show for `COC(=O)c1c(NC(=O)Nc2ccc(Cl)cc2)sc(C)c1C`?
Mcl1 Bid PPI: -17; TNF death inh: 1; Bim-Mcl-1: 1; MCL1 BIM primary: -4; Mcl1 Noxa PPI: 10; zVAD death inh: 0

How did Cc1cc(NC(=O)CSc2nnc(CNC(=O)c3ccccc3)o2)no1 do in these assays?
MCL1 BIM primary: 4

What do the screens show for `COc1ccc(/C=N\NC(=O)c2cc(O)c(O)c(O)c2)cc1CN1CCN(c2ccc(F)cc2)CC1`?
Mcl1 Bid PPI: -38; TNF death inh: -1; Bim-Mcl-1: 0; MCL1 BIM primary: 17; Mcl1 Noxa PPI: 70*; zVAD death inh: 0

What do the screens show for `CC1(C)Cc2c(sc3ncn4c(=S)[nH]nc4c23)CO1`?
Mcl1 Bid PPI: -57; TNF death inh: -1; Bim-Mcl-1: 0; MCL1 BIM primary: 2; Mcl1 Noxa PPI: 67*; zVAD death inh: 5

What do the screens show for `COc1ccc(S(=O)(=O)Nc2cccc(-c3ccc4nncn4n3)c2)c(OC)c1`?
MCL1 BIM primary: 0

Results for COC(=O)c1ccc2nc(Nc3nc4c(F)cc(F)cc4s3)sc2c1 ?
Mcl1 Bid PPI: 64*; TNF death inh: 0; Bim-Mcl-1: -3; MCL1 BIM primary: 0; Mcl1 Noxa PPI: 81*; zVAD death inh: 0

What do the screens show for `C=CCn1c(SCC(=O)c2[nH]c(C)c(C(=O)OC)c2C)nc2scc(-c3ccc(OC)c(OC)c3)c2c1=O`?
Mcl1 Bid PPI: 65*; TNF death inh: 2; Bim-Mcl-1: -5; MCL1 BIM primary: -1; Mcl1 Noxa PPI: 53*; zVAD death inh: 2

Results for CC1(C)CC2CC(C)(CN2S(=O)(=O)c2ccc(F)cc2F)C1 (stereo not drawn) ?
MCL1 BIM primary: 6

How did CN1CCC(=NNC(=O)CN(c2ccc([N+](=O)[O-])cc2)S(=O)(=O)c2ccccc2)CC1 do in these assays?
MCL1 BIM primary: -7

Results for CC(C)[C@H](NC(=O)C1CCN(S(=O)(=O)c2ccccc2)CC1)C(=O)NCc1ccncc1 ?
MCL1 BIM primary: 7

What do the screens show for `CN(C)Cc1cc(O)c(CN(C)C)cc1O`?
Mcl1 Bid PPI: -153; TNF death inh: -22; MCL1 BIM primary: 48*; Mcl1 Noxa PPI: 60*; zVAD death inh: -1
